Assay [1] is described as follows: Nuclear factor erythroid 2-related factor 2/antioxidant responsive element (Nrf2/ARE) small molecule agonists: qHTS cell viability counter screen in human keratinocytes (AID 1919968; active = well fitted curve in the direction sought with a large enough effect in the repeat runs; an effect the other way counts as inactive or inconclusive; note: nearly all actives have a fitted effect of over 55% in size). Put shortly:
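Measured as CellTiter-Fluor fluorescence, this readout tracks cytotoxicity in the same wells as the ARE-luciferase screen. HaCaT reporter cells (1,500/well) received compounds after a 5 h pre-incubation and were exposed for 23 h.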

A short description of assay [2]: Nuclear factor erythroid 2-related factor 2/antioxidant responsive element (Nrf2/ARE) small molecule agonists: luciferase reporter gene qHTS assay in human keratinocytes (AID 1919969). Note: nearly all actives have a fitted effect of over 35% in size.
Assay [3] concerns the target Gonadotropin-releasing hormone receptor (Homo sapiens) (UniProt P30968). In words: Human gonadotropin-releasing hormone receptor (GnRHR) small molecule agonists, calcium flux assay in GnRHR-HEK293 cells (AID 1920063). Note: nearly all actives have a fitted effect of over 35% in size. Put shortly: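 Fluorescence kinetics (480 nm excitation, 540 nm emission; 3 min, 1 s steps) report calcium mobilisation in human GnRHR-HEK293 cells in agonist mode. Dye incubation: 1 h, 37 C.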

The target in assay [4] is KiSS-1 receptor (Homo sapiens) (UniProt Q969F8). The assay can be described thus: Human kisspeptin (KISS1R) small molecule agonists, calcium flux assay in KISS1R-HEK293 cells (AID 1920064; active = well fitted curve in the direction sought with a large enough effect in the repeat runs; an effect the other way counts as inactive or inconclusive). Put shortly:
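Measures KISS1R agonism through calcium-sensitive dye fluorescence in stably transfected HEK293 cells, read for 3 min after pin-tool compound delivery; 15-point titrations in triplicate.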

Assay [5] can be described thus: G protein-coupled receptor (GPCR) small molecule agonists, calcium flux assay: HEK293 wild type cell line counter screen (AID 1920065). Put shortly: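 Readout: fluorescence at 480 nm excitation/540 nm emission, sampled at 1 s intervals for 3 min. Cells had been cultured 18 h, then dye-loaded 1 h at 37 C before compound or ATP addition.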
The nature of assay [6]: p53 small molecule agonists, cell-based qHTS assay with human liver microsomes (AID 1963577). An outline of the steps:
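p53RE-bla reporter cells were pre-incubated 5 h at 37 C, then treated with compounds plus human liver microsomes (0.5 mg/mL final) and NADPH (0.5 mg/mL final) for 16 h at 37 C. Beta-lactamase activity was read by LiveBLAzer fluorescence after 2 h at room temperature.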

Assay [7] is described as follows: p53 small molecule agonists, cell-based qHTS assay with rat liver microsomes (AID 1963578). An outline of the steps:
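p53RE-bla cells were exposed to compounds together with rat liver microsomes (0.5 mg/mL final) and NADPH (0.5 mg/mL final) for 16 h at 37 C, then read by LiveBLAzer beta-lactamase fluorescence after 2 h at room temperature.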

Assay [8] can be described thus: p53 small molecule agonists, cell-based qHTS assay with human liver microsomes: qHTS cell viability counter screen (AID 1963579). Note: nearly all actives have a fitted effect of over 45% in size. An outline of the steps: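 p53RE-bla cells (4,000/well) were pre-incubated 5 h at 37 C, then given compounds in DMSO plus human liver microsomes (0.5 mg/mL final) and NADPH (0.5 mg/mL final) for 16 h at 37 C. Viability was read by CellTiter-Glo luminescence.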

A short description of assay [9]: p53 small molecule agonists, cell-based qHTS assay with rat liver microsomes: qHTS cell viability counter screen (AID 1963580). Note: nearly all actives have a fitted effect of over 45% in size. Put shortly: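 Viability is assessed in parallel with the p53 reporter read: HCT-116 p53RE-bla cells receive compounds plus rat microsomes and NADPH (0.5 mg/mL final apiece), incubate 16 h at 37 C, and then CellTiter-Glo luminescence is recorded.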

The nature of assay [10]: p53 small molecule agonists, cell-based qHTS assay: qHTS cell viability counter screen (AID 1963581). Note: nearly all actives have a fitted effect of over 45% in size. Put shortly: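 In the same plates used for the p53 bla reporter, HCT-116 cells given compounds for 16 h at 37 C received CellTiter-Glo; luminescence was recorded 30 min later at room temperature.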
A short description of assay [11]: p53 small molecule agonists, cell-based qHTS assay (AID 1963582; active = well fitted activation curve with a large enough effect in the signal ratio in the repeat runs, not every such curve was filed as active; the % refers to the signal ratio). Put shortly:
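Compounds are pin-transferred in DMSO onto p53RE-bla cells and incubated 16 h at 37 C. The B/G FRET beta-lactamase substrate is then applied for 2 h at RT and fluorescence recorded.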

Assay [12] addresses 5-hydroxytryptamine receptor 2A (Homo sapiens) (UniProt P28223). In words: 5-hydroxytryptamine receptor 2A (HTR2A) small molecule antagonists, cell-based qHTS assay (AID 1963586). Note: nearly all actives have a fitted effect of over 45% in size. Note: potency is the fitted concentration of half-maximal effect. Put shortly:
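Antagonist-mode intracellular calcium assay: DOI (4 nM) added after 5 min compound pre-incubation at room temperature to dye-loaded HTR2A-CHO cells. Fluorescence followed for 3 min, sampled every second.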

For assay [13] the target is unchanged. The assay can be described thus: 5-hydroxytryptamine receptor 2A (HTR2A) small molecule agonists, cell-based qHTS assay (AID 1963587). Note: nearly all actives have a fitted effect of over 30% in size. Put shortly: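 CHO cells stably expressing human HTR2A, plated 18 h, loaded with calcium dye 1 h at 37 C. Agonist mode: compounds added and intracellular calcium fluorescence recorded kinetically for 2 min at 1 sec intervals.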

Assay [14] concerns the target Muscarinic acetylcholine receptor M1 (Homo sapiens) (UniProt P11229). In words: Cholinergic receptor muscarinic 1 (CHRM1) small molecule antagonists, cell-based qHTS assay (AID 1963588). Note: nearly all actives have a fitted effect of over 40% in size. Put shortly:
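CHRM1-CHO calcium-flux assay, antagonist mode. Cells were seeded 18 h, dye-loaded 1 h at 37 C and given compound for 5 min at RT, then acetylcholine was added at 50nM. FDSS fluorescence was read 3 min; 15 concentrations, three runs.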

The target is the same in assay [15]. In words: Cholinergic receptor muscarinic 1 (CHRM1) small molecule agonists, cell-based qHTS assay (AID 1963589). Note: nearly all actives have a fitted effect of over 35% in size. Put shortly:
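Each compound was tested at 15 concentrations across three independent runs on dye-loaded CHO cells stably expressing human CHRM1, reading intracellular calcium fluorescence kinetically at 1 sec intervals.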

A short description of assay [16]: cAMP Responsive Elements (CRE) small molecule agonists, cell-based qHTS assay (AID 1963590). Put shortly: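 Cell line: CRE-bla HEK 293T; medium DMEM/10% dialyzed FBS/0.1 mM NEAA/1 mM pyruvate/25 mM HEPES; 3 h compound exposure; beta-lactamase FRET readout after 2 h substrate loading at RT.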
A short description of assay [17]: cAMP Responsive Elements (CRE) small molecule antagonists, cell-based qHTS assay (AID 1963591; active = well fitted inhibition curve with a large enough effect in the signal ratio in the repeat runs, not every such curve was filed as active; the % refers to the signal ratio). Put shortly:
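Inhibition of NKH477-driven (0.25 uM final) CRE-beta-lactamase signal in HEK293T cells, 3 h compound exposure at 37 °C, detected by FRET substrate fluorescence.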

Assay [18] deals with Beta-2 adrenergic receptor (Homo sapiens) (UniProt P07550). The assay can be described thus: Adrenergic beta2 receptor (ADRB2) small molecule antagonists, cell-based qHTS assay (AID 1963592). Note: series mostly up to about 92 µM; nearly all actives have a fitted effect of over 50% in size. Put shortly: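 Cells (CHO, stable ADRB2 overexpression) incubated 18-20hr at 37C; compounds added from DMSO; agonist mix (1nM isoproterenol, 100uM IBMX, 25uM Ro-20-1724) added; 0.5hr RT; d2-cAMP and anti-cAMP-cryptate added; 1hr RT; 665/615 nm read.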
Beta-2 adrenergic receptor (Homo sapiens), sequence (P07550 whole entry, looked up): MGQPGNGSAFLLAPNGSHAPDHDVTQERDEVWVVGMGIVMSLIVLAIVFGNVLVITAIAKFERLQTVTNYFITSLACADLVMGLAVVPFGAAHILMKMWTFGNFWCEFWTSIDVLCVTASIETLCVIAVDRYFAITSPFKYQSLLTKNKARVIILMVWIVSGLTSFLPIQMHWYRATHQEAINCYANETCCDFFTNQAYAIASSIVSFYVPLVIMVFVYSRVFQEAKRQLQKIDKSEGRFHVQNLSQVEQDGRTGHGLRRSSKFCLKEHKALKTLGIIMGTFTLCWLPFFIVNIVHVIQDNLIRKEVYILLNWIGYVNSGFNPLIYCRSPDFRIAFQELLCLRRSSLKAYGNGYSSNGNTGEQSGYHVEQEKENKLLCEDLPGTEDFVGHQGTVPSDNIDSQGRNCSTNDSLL

For assay [19], the target named is D(2) dopamine receptor (Homo sapiens) (UniProt P14416). The assay can be described thus: Dopamine D2 receptor (DRD2) small molecule agonists, cell-based qHTS assay (AID 1963594). Note: nearly all actives have a fitted effect of over 35% in size. Put shortly:
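HEK293 cells stably expressing human DRD2, pre-treated with PDE inhibitor Ro20-1724 (0.1 mM final) and compound 10 min at room temperature, then stimulated with NKH477 (200nM […]) for 30 min. cAMP read by HTRF (665/620 nm).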

For assay [20] the target is unchanged. The assay can be described thus: Dopamine D2 receptor (DRD2) small molecule antagonists, cell-based qHTS assay (AID 1963595; active = well fitted inhibition curve with a large enough effect in the signal ratio in the repeat runs, with a control signal flat; the % refers to the signal ratio). Put shortly:
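HEK293 cells stably expressing DRD2 were preincubated with 0.1 mM Ro20-1724, then with compound for 10 min at room temperature. Cells were stimulated with 200 nM NKH477 plus 12 nM quinpirole for 30 min, and cAMP was read by HTRF.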

Our source for the Potency values is PubChem BioAssay (Tox21).

The structures appear in SMILES notation. Inconclusive results are not listed. The source made the active and inactive calls. Unless noted, calls come from the whole dose curve.

D(2) dopamine receptor (Homo sapiens), sequence (P14416 whole entry, looked up): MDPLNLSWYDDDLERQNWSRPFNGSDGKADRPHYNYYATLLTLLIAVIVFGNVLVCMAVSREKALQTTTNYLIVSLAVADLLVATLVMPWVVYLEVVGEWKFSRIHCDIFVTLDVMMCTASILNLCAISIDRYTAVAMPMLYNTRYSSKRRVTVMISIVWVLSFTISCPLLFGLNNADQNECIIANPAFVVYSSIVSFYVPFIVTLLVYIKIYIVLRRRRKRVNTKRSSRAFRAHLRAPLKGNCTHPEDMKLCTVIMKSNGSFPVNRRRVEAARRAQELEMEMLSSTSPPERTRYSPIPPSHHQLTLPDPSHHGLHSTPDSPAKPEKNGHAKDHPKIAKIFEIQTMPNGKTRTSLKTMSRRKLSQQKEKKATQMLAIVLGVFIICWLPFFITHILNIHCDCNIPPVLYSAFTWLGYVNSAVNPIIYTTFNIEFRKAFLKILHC
KiSS-1 receptor (Homo sapiens), sequence (Q969F8 whole entry, looked up): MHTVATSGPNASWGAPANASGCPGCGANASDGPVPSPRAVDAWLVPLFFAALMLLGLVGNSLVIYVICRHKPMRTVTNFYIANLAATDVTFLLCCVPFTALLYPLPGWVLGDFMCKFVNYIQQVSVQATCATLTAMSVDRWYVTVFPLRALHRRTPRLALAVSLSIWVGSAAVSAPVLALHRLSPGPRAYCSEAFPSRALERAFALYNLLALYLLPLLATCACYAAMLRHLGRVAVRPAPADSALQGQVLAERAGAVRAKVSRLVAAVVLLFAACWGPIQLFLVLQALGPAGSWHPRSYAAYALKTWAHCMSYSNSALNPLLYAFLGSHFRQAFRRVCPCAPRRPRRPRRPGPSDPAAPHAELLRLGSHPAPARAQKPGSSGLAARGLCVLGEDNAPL
Muscarinic acetylcholine receptor M1 (Homo sapiens), sequence (P11229 whole entry, looked up): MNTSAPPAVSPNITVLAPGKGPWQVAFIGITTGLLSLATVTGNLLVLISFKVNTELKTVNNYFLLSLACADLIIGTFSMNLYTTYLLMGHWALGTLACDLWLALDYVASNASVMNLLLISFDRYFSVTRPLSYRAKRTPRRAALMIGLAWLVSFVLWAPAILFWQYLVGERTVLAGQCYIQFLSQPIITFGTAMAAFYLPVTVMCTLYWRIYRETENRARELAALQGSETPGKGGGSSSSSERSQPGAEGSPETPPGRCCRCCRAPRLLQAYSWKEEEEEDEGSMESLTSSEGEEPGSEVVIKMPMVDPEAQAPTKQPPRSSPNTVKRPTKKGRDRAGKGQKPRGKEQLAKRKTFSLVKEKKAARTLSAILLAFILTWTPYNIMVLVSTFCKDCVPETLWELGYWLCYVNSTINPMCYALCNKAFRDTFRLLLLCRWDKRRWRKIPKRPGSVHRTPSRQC
5-hydroxytryptamine receptor 2A (Homo sapiens), sequence (P28223 whole entry, looked up): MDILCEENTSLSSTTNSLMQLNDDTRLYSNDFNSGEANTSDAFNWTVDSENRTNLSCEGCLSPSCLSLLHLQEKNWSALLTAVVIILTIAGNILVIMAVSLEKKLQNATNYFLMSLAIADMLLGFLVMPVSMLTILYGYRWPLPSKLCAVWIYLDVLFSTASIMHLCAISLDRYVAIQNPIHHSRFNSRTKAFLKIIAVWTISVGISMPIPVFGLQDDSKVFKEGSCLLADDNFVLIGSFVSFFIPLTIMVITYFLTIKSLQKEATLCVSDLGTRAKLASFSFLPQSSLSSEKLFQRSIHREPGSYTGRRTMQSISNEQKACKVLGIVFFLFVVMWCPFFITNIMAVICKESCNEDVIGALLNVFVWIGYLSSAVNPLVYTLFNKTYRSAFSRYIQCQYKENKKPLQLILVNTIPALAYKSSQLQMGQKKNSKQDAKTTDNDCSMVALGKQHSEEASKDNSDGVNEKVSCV
Gonadotropin-releasing hormone receptor (Homo sapiens), sequence (P30968 whole entry, looked up): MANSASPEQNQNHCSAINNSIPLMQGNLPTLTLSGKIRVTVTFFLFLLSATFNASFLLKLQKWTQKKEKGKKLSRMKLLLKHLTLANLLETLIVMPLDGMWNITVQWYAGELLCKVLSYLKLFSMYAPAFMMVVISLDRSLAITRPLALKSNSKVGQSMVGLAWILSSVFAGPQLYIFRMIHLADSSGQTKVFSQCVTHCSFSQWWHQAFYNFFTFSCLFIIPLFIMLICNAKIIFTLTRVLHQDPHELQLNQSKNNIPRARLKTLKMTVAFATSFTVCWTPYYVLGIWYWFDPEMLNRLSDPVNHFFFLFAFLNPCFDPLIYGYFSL

For the compound `O=S(=O)(O)CCCN1CCOCC1`, the Potency entry in assay [1], in assay [2], in assay [3], in [4], in [5] and in assay [6] was “inactive” each time. In addition, the Potency entry in assay [7], in assay [8], in assay [9], in assay [10], in assay [11] and in [12] was “inactive” each time. The Potency entry in assay [13], in [14], in assay [15], in assay [16], in [17] and in [18] was “inactive” throughout. In addition, the Potency entry in [19] and in [20] was “inactive” throughout.
Regarding `Nc1ccc2c(S(=O)(=O)O)cccc2c1S(=O)(=O)O`, the Potency result in assay [1], in [2], in [3], in assay [4], in assay [5] and in [6] was “inactive” each time. For the same compound, the Potency entry in assay [7], in [8], in [9], in assay [10], in assay [11] and in assay [12] was “inactive” in each case. Further, the Potency result in [13], in assay [14], in [15], in [16], in assay [17] and in assay [18] was “inactive” throughout. Moreover, the Potency result in [19] and in [20] was “inactive” each time.
In the case of `CC1(C)C(=O)N(Br)C(=O)N1Cl`, the Potency entry in assay [1], in assay [2], in [3], in assay [4], in assay [5] and in assay [6] was “inactive” in each case. For the same compound, the Potency entry in assay [7], in assay [8], in assay [9], in assay [10], in [11] and in [12] was “inactive” throughout. Moreover, the Potency result in assay [13], in [14], in assay [15], in assay [16], in [17] and in [18] was “inactive” throughout. Further, the Potency result in [19] and in assay [20] was “inactive” each time.
In the case of `CC1CC(O)CC(C)(C)C1` (centres undefined), the Potency result in [1], in assay [2], in [3], in [4], in assay [5] and in [6] was “inactive” in each case. Moreover, the Potency entry in assay [7], in [8], in assay [9], in [10], in assay [11] and in [12] was “inactive” throughout. Further, the Potency entry in assay [13], in assay [14], in assay [15], in assay [16], in assay [17] and in assay [18] was “inactive” throughout. Further, the Potency result in assay [19] and in assay [20] was “inactive” throughout.
With `CC(C)(C)c1nnc(NS(=O)(=O)c2ccc(N)cc2)s1`, the Potency entry in assay [1], in [2], in assay [3], in [4], in [5] and in assay [6] was “inactive” each time. Besides, the Potency result in [7], in assay [8], in [9], in assay [10], in assay [11] and in [13] was “inactive” in each case. Further, the Potency result in assay [14], in assay [15], in assay [16], in assay [17], in assay [18] and in [20] was “inactive” each time. The Potency in assay [12] was 7.29 µM (active).
For the compound `Brc1cc(Br)cc(Br)c1`, the Potency entry in assay [1], in [2], in assay [3], in assay [4], in [5] and in assay [6] was “inactive” each time. Further, the Potency result in assay [7], in assay [8], in assay [9], in assay [10], in assay [11] and in assay [12] was “inactive” each time. Further, the Potency entry in [13], in [14], in assay [15], in assay [16], in [17] and in [18] was “inactive” in each case. In addition, the Potency entry in assay [19] and in assay [20] was “inactive” throughout.
As for `CC(CO)Oc1ccccc1` (centres undefined), the Potency result in assay [1], in [2], in assay [3], in [4], in assay [5] and in assay [6] was “inactive” throughout. Moreover, the Potency entry in assay [7], in assay [8], in assay [9], in assay [10], in assay [11] and in [12] was “inactive” throughout. The Potency result in [13], in assay [14], in assay [15], in assay [16], in assay [17] and in [18] was “inactive” throughout. In addition, the Potency entry in [19] and in [20] was “inactive” throughout.
